Compound activity as filed in PubChem.
Rows were chosen to be rich in hits. Some 19% of all compounds tested hit in one or more screens of this group.
SW480 rerep = induces DNA re-replication in SW480 colon adenocarcinoma cells; SW480 DNA re-replication, Hoechst DNA content imaging, 48 h; Potency, µM (series often up to 46.1 µM), for inactives: top-dose re-replication activation, actives largely listed as activators; 340,000 compounds, 1.8% hits; AID 624297; further: potency means the concentration at half of the fitted maximal effect; % of control where 0% means no effect; nearly all actives have a fitted effect of over 55% in size
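Quantitative HTS format with DMSO vehicle controls; 48 hr drug incubation at 37 C, then 40 min Hoechst staining and scanning imager measurement at 405 nm excitation.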
TDP1 cell CPT = DT40-hTDP1 cell growth loss with CPT; AID 686979; Potency, µM (series often up to 46.2 µM), inactives show at the top dose activity change, negative = growth inhibition, usual class: inhibitors; chicken DT40 Tdp1-/-;hTDP1 cells + 20 nM CPT, ATP luminescence, 48 h; 420,000 compounds, 12% hits; further: potency means the concentration at half of the fitted maximal effect; on the % scale 0 is the no-effect control and ±100 the full control effect; nearly all actives have a fitted effect of over 55% in size
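Chicken DT40 Tdp1-/- cells complemented with human TDP1, 400 cells/well, exposed to compounds plus 20 nM camptothecin for at least 48 h at 37 C; viability read as ATP content by CellTiter-Glo luminescence.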
TDP1 cell noCPT = qHTS for Inhibitors of human tyrosyl-DNA phosphodiesterase 1 (TDP1): qHTS in cells in absence of CPT. DT40 Tdp1-/- hTDP1 cells, no CPT, ATP luminescence, 48 h. Potency, µM (series often up to 46.2 µM), inactives show at the highest dose activity change, negative = growth inhibition, usual class: inhibitors. 420,000 compounds, 15% hits; further: potency means the concentration at half of the fitted maximal effect; on the % scale 0 is the no-effect control and ±100 the full control effect; nearly all actives have a fitted effect of over 55% in size
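Readout: luminescence from CellTiter-Glo after 30 min in the dark at RT. Cells: DT40 Tdp1-/- with stable hTDP1, 400/well. Exposure: compounds alone, ≥48 hr, 37 °C.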
MCF10A rerep = DNA re-replication induction in MCF 10a cells | MCF 10A DNA re-replication, Hoechst nuclear intensity, 48 h | 350,000 compounds, 2.9% hits | Potency, µM (highest dose often 46.1 µM), without a hit: at the highest dose activity, positive = re-replication, actives largely listed as activators; further: potency means the concentration at half of the fitted maximal effect; % of control where 0% means no effect; nearly all actives have a fitted effect of over 50% in size
Chronic BCR inh = blocks chronic active B-cell receptor signaling. Potency, µM (highest dose often 46.1 µM), for inactives: top-dose activity change, negative = inhibition, usual class: inhibitors. ABC-DLBCL IkBa-CBG/CBR reporter, luminescence ratio, 4 h. 340,000 compounds, 0.05% hits; active means well fitted inhibition curve with a large enough effect in the signal ratio, with a control signal flat, not every such curve was filed as active; inconclusive means small, poorly fitted or top-dose-only effect, or effect the other way, or a change in a side signal; the % refers to the signal ratio;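 further: potency means the concentration at half of the fitted maximal effect; plate controls were basal doxycycline-induced cells for no effect and cells given 10 µM MG132 for full effect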
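Cell line TMD8 (human ABC DLBCL), stably expressing tet-inducible CBG68-IkBa fusion and CBR; IMDM/0.5% FBS; cpd up to 46 uM; dox induction, 4 h, 37C/5% CO2; dual luminescence; green/red ratio; MG132 control.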
IL-1B inflam inh = blocks inflammasome-driven IL-1 beta release. THP-1 LPS/ATP IL-1B secretion, AlphaLISA, 16 h; active compounds read low. activity change, % at 57.5 µM. 360,000 compounds, 4.7% hits; in the data active means activity change below about -50%; inconclusive means mostly about -30% to -49%; further: on the % scale 0 is the no-effect control and ±100 the full control effect
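Secreted IL-1B measured by AlphaLISA bead assay after 16 h compound exposure of THP-1 cells; compounds (final up to 57.5 uM) added 1 h before LPS (250 ng/mL) and ATP (1.25 mM) stimulation; lower signal means less secretion.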
Active calls of the source: *; ? = inconclusive; / = no result given; [ ] = another dose, or the depositor's remark. Unless noted, the call rests on the fitted dose curve; in most records, active means well fitted curve in the direction sought with a large enough effect; inconclusive means small, poorly fitted or top-dose-only effect, or another doubt; inactive means no such curve, though single readings can be large; an effect the other way counts as inactive or inconclusive.

SMILES	SW480 rerep	TDP1 cell CPT	TDP1 cell noCPT	MCF10A rerep	Chronic BCR inh	IL-1B inflam inh
COc1cccc(C(=O)N(Cc2cccnc2)c2nc3c(OC)ccc(C)c3s2)c1OC	/	?	23µM*	/	-37%	/
CCC(SC1=N/C(=C/c2ccccc2OC)C(=O)N1c1ccccc1)C(=O)Nc1cc(C)on1 (centres undefined)	?	12µM*	8.2µM*	1%	1%	-3
C[C@H](c1ccccc1)N1C[C@H](COCc2ccccc2)Oc2cc(N3CC[C@@H](N(C)C)C3)ccc2S1(=O)=O	/	10%	-19%	/	/	47
O=C(COc1ccc(Br)cc1)Nc1nc(-c2cccnc2)cs1	?	?	-29%	9%	?	34
O=C(NC(c1ccccc1)c1cnccn1)C1CCN(Cc2ccc(Cl)c(Cl)c2)CC1 (centres undefined)	/	9.2µM*	13µM*	/	/	-24
CC(C)(C)C1CCc2c(sc(NC(=O)c3cc4ccccc4c(=O)o3)c2C(N)=O)C1 (centres undefined)	/	-10%	-29%	/	/	/
Nc1ccn(CC(=O)NCCc2ccccn2)c(=O)n1	-4%	1%	0%	-4%	-1%	16
COCC(C)NC(=O)c1ccc2nc(-c3ccccc3)c(-c3ccccc3)nc2c1 (centres undefined)	-9%	?	21µM*	17%	-1%	-2
COc1ccc(F)c(CN2CCOc3ccc(CN4CCC(Oc5cccnc5)CC4)cc3C2)c1	/	-7%[9.04 µM]	?	/	/	/
COc1ccc(-c2cc(C3CCNCC3)[nH]n2)cc1	-14%	?	?	1%	-1%	-9
CC1(C)C(=O)N(c2ccccc2Cl)C(=O)c2ccccc21	-2%	-7%	?	0%	-2%	-6
COc1cc(CNC(=O)c2ccc3nc(Cc4ccccc4)oc3c2)cc(OC)c1OC	/	6.5µM*	2.6µM*	/	/	/
Cc1ccc(Nc2nc(-c3ccc(O)c(O)c3)cs2)nc1	?	1µM*	1.3µM*	?	?	-77*
O=[N+]([O-])c1ccc(Cl)c(S(=O)(=O)Nc2ccc(-c3ccc(N4CCCC4)nn3)cc2)c1	-7%	18%	4%	15%	14%	-85*
O=C(Nc1nc(-c2ccccc2)c(C(=O)c2ccccc2)s1)c1ccc(S(=O)(=O)N2CCCCC2)cc1	-14%	-23%	?	?	?	10
CCN(CC)S(=O)(=O)c1ccc(NC(=O)NCc2noc3ccc(C)cc23)cc1	/	21µM*	23µM*	/	/	/
CN1C(=O)C(O)(C2OC(C)(C)CCC2=O)c2ccccc21 (centres undefined)	3%	8.2µM*	6.5µM*	2%	-29%	29
CCC(=O)C1=C(c2ccc(F)cc2)N(C(=O)CC)n2cnnc2S1	/	18µM*	13µM*	/	?	/
Cc1sc2nc(SCC(=O)NCCO)n(C)c(=O)c2c1C	2%	-15%	-3%	0%	?	8
CCc1nc2c(OCc3cc(Cl)cc(Cl)c3)cccn2c1N(C)C(=O)c1ccc(OC)cc1	/	18µM*	16µM*	/	/	?
COCCN(C(=O)c1ccccc1)c1nc(-c2ccc(OC)cc2)cs1	4%	?	?	-3%	-5%	-24
CC1(C(=O)NS(=O)(=O)Cc2ccccc2C(F)(F)F)CCN1C(=O)c1ccco1 (centres undefined)	/	4%	3%	/	/	11
CCOC(=O)C1=C(C)NC(C)=C(C(=O)OCC)C1c1ccc(OC)cc1	2%	15µM*	23µM*	4%	-17%	15
Clc1ccc(CCNc2ncnc3c2nnn3Cc2ccccc2)cc1	0%	-22%	?	?	5%	-21
COc1ccc(NC(=O)C(C2CC2)n2c(=O)c(-c3ccccc3)nc3ccccc32)cc1 (centres undefined)	/	?	15µM*	/	/	-17
SMILES	SW480 rerep	TDP1 cell CPT	TDP1 cell noCPT	MCF10A rerep	Chronic BCR inh	IL-1B inflam inh
O=C(NC(CO)Cc1ccccc1)c1ccccc1 (centres undefined)	2%	30%	-13%	7%	?	1
CCC(c1nnnn1-c1c(C)cccc1C)N1CCCN(Cc2ccc(F)cc2)CC1 (centres undefined)	/	?	16µM*	/	/	-1
Cc1c(C(=O)N2CC3CCC2C3)sc2ncnc(NCCc3c[nH]c4ccccc34)c12 (centres undefined)	/	?	23µM*	/	/	/
COc1cccc(OCc2nnc(SCC(=O)NCc3ccco3)n2CCc2ccccc2)c1	-2%	16µM*	23µM*	10%	?	-13
CCC1(C2CCN(C(=O)c3cc4ccccc4o3)CC2)NC(=O)N(CCc2scnc2C)C1=O (centres undefined)	/	13%[9.04 µM]	?	/	/	/
COc1ccc(-c2ccc3c(=O)cc(-c4ccsc4)oc3c2)cn1	?	18µM*	?	?	2%	-4
O=c1c2oc3ccccc3c2n(Cc2ccccc2)c(=O)n1Cc1ccco1	/	-21%	-21%	/	/	/
CCn1c(SCC(=O)N2c3ccccc3CCc3ccccc32)nc2c1c(=O)n(C)c(=O)n2C	5%	?	?	21%	/	-2
O=C(CSc1nnnn1-c1ccccc1F)NNC(=O)c1ccco1	-31%	-1%	21%	?	0%	3
CC(=O)c1cc(F)c(N2CCN(C(=O)C(C)(C)C)CC2)cc1C	0%	21µM*	21µM*	-2%	-3%	-3
O=[N+]([O-])c1cccc(C=NNc2ccccc2)c1	1%	-1%	?	?	/	-65*
Cc1onc(-c2ccccc2)c1C(=O)NNC(=S)NC(=O)/C=C/c1ccccc1	?	21µM*	18µM*	?	-3%	33
COc1cccc(/C=N/Nc2nccnc2Cl)c1O	0.26µM*	3.3µM*	4.6µM*	5.8µM*	?	111
CN(C)CC(O)COC(c1ccccc1)c1ccccc1 (centres undefined)	-13%	-9%	-11%	2%	0%	-19
Cc1ccc(-n2c(C)cc(/C([O-])=C(/C(=S)Nc3ccc(F)c(Cl)c3)[n+]3ccccc3)c2C)cc1	3%	23µM*	23µM*	5%	?	?
COC(=O)c1cc(C(=O)OCC(=O)c2ccc[nH]2)cc([N+](=O)[O-])c1	?	-6%	2%	9%	-3%	4
